Records with an inconclusive call do not appear. Active and inactive are the calls of the source. The call rests on the fitted dose curve; in most records, active means well fitted cell-killing curve with a large enough effect; inconclusive means small, poorly fitted or top-dose-only effect, or effect the other way; inactive means no such curve, though single readings can be large or run the other way.
Tests used:
[1] = Quantitative High-Throughput drug screen in 47 multiple myeloma cell lines against the NCATS MIPE library collection: FR4_PLB cell viability assay (AID 1918924; further: nearly all actives have a fitted effect of over 35% in size)
In short: (§1)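 qHTS of the MIPE 4.0 collection: 500 myeloma cells/well, 48 h drug exposure at 37C in 5% CO2, then CellTiter-Glo for 5 min at room temperature before luminescence reading.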

[2] = Quantitative High-Throughput drug screen in 47 multiple myeloma cell lines against the NCATS MIPE library collection: Delta47_JCRB cell viability assay (AID 1918925; further: nearly all actives have a fitted effect of over 45% in size)
In short: (§2)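 We plated 500 myeloma cells per well, pinned in MIPE 4.0 compounds, and incubated for 48 hours at 37C. ATP was then quantified with CellTiter-Glo, with DMSO and media-only wells defining 100% and 0%.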

[3] = Quantitative High-Throughput drug screen in 47 multiple myeloma cell lines against the NCATS MIPE library collection: EJM_DSMZ cell viability assay (AID 1918926; further: nearly all actives have a fitted effect of over 30% in size)
In short: as §2

[4] = Quantitative High-Throughput drug screen in 47 multiple myeloma cell lines against the NCATS MIPE library collection: ARP1_JJKsccF8 cell viability assay (AID 1918928; further: nearly all actives have a fitted effect of over 40% in size)
In short: (§3)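 Viability screen: myeloma cells (500/well) incubated 48 h at 37 °C, humidified 5% CO2, with pinned library compounds; CellTiter-Glo added, luminescence read; DMSO wells set 100%, medium-only wells 0%.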

[5] = Quantitative High-Throughput drug screen in 47 multiple myeloma cell lines against the NCATS MIPE library collection: Karpas620_DSMZ cell viability assay (AID 1918959); further: nearly all actives have a fitted effect of over 30% in size
In short: as §1

[6] = Quantitative High-Throughput drug screen in 47 multiple myeloma cell lines against the NCATS MIPE library collection: KMM1_JCRB cell viability assay (AID 1918960); further: nearly all actives have a fitted effect of over 30% in size
In short: as §3

[7] = Quantitative High-Throughput drug screen in 47 multiple myeloma cell lines against the NCATS MIPE library collection: AMO1_DSMZ cell viability assay (AID 1918927; further: nearly all actives have a fitted effect of over 30% in size)
In short: as §2

[8] = Quantitative High-Throughput drug screen in 47 multiple myeloma cell lines against the NCATS MIPE library collection: ARD_JJKsccE7 cell viability assay (AID 1918929)
In short: as §2

[9] = Quantitative High-Throughput drug screen in 47 multiple myeloma cell lines against the NCATS MIPE library collection: Karpas417_ECACC cell viability assay (AID 1918961); settings: Karpas417 myeloma viability, CellTiter-Glo ATP luminescence, 48 h; viability (% of DMSO): at 45.8 µM (top of the series)
In short: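 Luminescent ATP measurement with CellTiter-Glo gives viability, scaled between DMSO-only wells (100%) and media-only wells (0%). Cells, 500 per well, faced library compounds for 48 hours at 37C.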
Potency means the concentration at half of the fitted maximal effect.

CC(C)(C)[C@H](NC(=O)c1ccc(N)c(Cl)c1)C(=O)N1CCC[C@@H]1C(=O)N[C@H](C#N)CC(=O)O
inactive: viability (% of DMSO control) [1] 107% [at 3.51 µM] | viability (% of DMSO) [2] 119% [at 3.51 µM] | viability, % of control [3] 97.8% [at 3.51 µM] | viability [4] 111% [at 3.51 µM] | viability (% of DMSO) [5] 126% [at 3.51 µM] | viability (% of DMSO) [6] 90.2% [at 3.51 µM]

Nc1ccn(C[C@@H](CO)OCP(=O)(O)O)c(=O)n1
inactive: Potency [1] | Potency [2] | Potency [7] | Potency [4] | Potency [6]

N#Cc1ccc(COC[C@H]2O[C@@H](n3c(NCc4ccc(Cl)c(Cl)c4)nc4c(N)ncnc43)[C@@H](O)[C@@H]2O)cc1
active: Potency [1] 13200 nM | Potency [2] 16600 nM | Potency [4] 6620 nM | Potency [5] 418 nM | Potency [6] 5260 nM

COc1ccc(C[C@@H](C)[C@@H](C)Cc2ccc(OC)c(OC)c2)cc1OC
active: Potency [1] 118 nM | Potency [2] 296 nM | Potency [4] 132 nM | Potency [6] 235 nM

COc1cc(OC)c(C=CS(=O)(=O)Cc2ccc(OC)c(NCC(=O)O)c2)c(OC)c1
active: Potency [1] 118 nM | Potency [2] 148 nM | Potency [7] 33.2 nM | Potency [4] 372 nM | Potency [8] 74.3 nM | Potency [6] 74.3 nM | Potency [9] 1180 nM

OCc1ccccc1O[C@@H]1O[C@H](CO)[C@H](O)[C@H](O)[C@H]1O
active: Potency [2] 13200 nM | Potency [3] 10500 nM
inactive: Potency [1] | Potency [8] | Potency [5] | Potency [6]

COc1cc(C(C)C)c(Oc2cnc(NC(CO)CO)nc2N)cc1I
inactive: Potency [4]
active: Potency [1] 5260 nM | Potency [3] 469 nM | Potency [7] 14800 nM

O=C(C=CC#Cc1cccc(NS(=O)(=O)c2ccccc2)c1)NO
active: Potency [1] 1180 nM | Potency [2] 1180 nM | Potency [3] 5900 nM | Potency [4] 372 nM | Potency [5] 1870 nM | Potency [6] 526 nM

CCOC(=O)C=C[C@H](C[C@@H]1CCNC1=O)NC(=O)[C@@H](CC(=O)[C@@H](NC(=O)c1cc(C)on1)C(C)C)Cc1ccc(F)cc1
inactive: Potency [1] | Potency [2] | Potency [3] | Potency [4] | Potency [5] | Potency [6] | Potency [9]

CN1CCCN(C(=O)c2cccc(-c3ccc(C=C4C(=O)Nc5ccc(Cl)cc54)o3)c2)CC1
active: Potency [1] 26400 nM | Potency [2] 20900 nM | Potency [7] 7430 nM | Potency [4] 16600 nM | Potency [8] 8330 nM | Potency [5] 9350 nM | Potency [6] 18700 nM | Potency [9] 3720 nM

C=C(C)[C@@H]1CC[C@]2(C)CC[C@]3(C)[C@H](CC[C@@H]4[C@@]5(C)CC[C@H](O)C(C)(C)[C@H]5CC[C@]43C)[C@@H]12
inactive: Potency [1] | Potency [2] | Potency [3] | Potency [5] | Potency [6]

C#Cc1cccc(Nc2ncnc3cc(OCCOC)c(OCCO)cc23)c1
active: Potency [1] 7430 nM | Potency [2] 1050 nM | Potency [7] 2350 nM | Potency [4] 23500 nM | Potency [8] 418 nM | Potency [6] 4690 nM | Potency [9] 526 nM

O=c1[nH]c(=O)n([C@H]2C[C@@H](O)[C@@H](CO)O2)cc1F
active: Potency [1] 13200 nM | Potency [2] 18700 nM | Potency [7] 1660 nM | Potency [4] 5260 nM | Potency [8] 23500 nM | Potency [6] 1660 nM

Cc1cnn(C)c1C(=O)Nc1cc(Nc2ccc3c(C=Cc4ccccn4)n[nH]c3c2)ccc1F
active: Potency [1] 20900 nM | Potency [2] 8330 nM | Potency [8] 4180 nM | Potency [5] 20900 nM | Potency [6] 1660 nM

CNC(=O)c1cccc(-c2ccc3c(N4CCOC[C@H]4C)nc(N4CCOC[C@H]4C)nc3n2)c1
active: Potency [1] 66.2 nM | Potency [3] 1660 nM | Potency [7] 83.3 nM | Potency [4] 18.7 nM | Potency [8] 1180 nM

CCCNC(=O)[C@H]1O[C@H]1C(=O)N[C@H](C(=O)N1CCC[C@@H]1C(=O)OC)C(C)CC (stereo partly drawn)
active: Potency [1] 8330 nM | Potency [2] 13200 nM | Potency [3] 5900 nM | Potency [4] 8330 nM | Potency [5] 5900 nM | Potency [6] 9350 nM | Potency [9] 2960 nM

CN(N=O)C(=O)N[C@H]1C(O)OC(CO)[C@@H](O)[C@H]1O (stereo partly drawn)
inactive: Potency [1] | Potency [2] | Potency [7] | Potency [4] | Potency [8] | Potency [5] | Potency [6]

CC[C@]12C=CCN3CC[C@@]4(c5cc([C@@]6(C(=O)OC)C[C@H]7C[C@@H](C(C)(F)F)CN(Cc8c6[nH]c6ccccc86)C7)c(OC)cc5N(C)[C@H]4[C@@](O)(C(=O)OC)[C@H]1OC(C)=O)[C@@H]32
active: Potency [1] 1.7 nM | Potency [3] 118 nM | Potency [7] 5.9 nM | Potency [4] 4.7 nM | Potency [8] 4.2 nM | Potency [6] 8.3 nM

O=C1c2c(O)cccc2[C@@H]([C@@H]2O[C@H](CO)[C@@H](O)[C@H](O)[C@H]2O)c2cc(CO)cc(O)c21
inactive: Potency [1] | Potency [3] | Potency [7] | Potency [4] | Potency [8] | Potency [5] | Potency [6]
